Among the data in PubChem BioAssay (NCI) are growth values, retold here.

This is part of a sample that, as a whole, favours compounds with a hit. Of some 83,000 tested, about 20% had one in any assay.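 Cells were grown in 96-well plates and exposed to the test compound at a single concentration for 48 hours; results are reported as percent growth, with values below 10 considered active.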 A number with no mark means an inactive call. Calls of active or inactive are those of the source.

Test systems include SR leukemia; RPMI-8226 leukemia; OVCAR-8 ovarian; OVCAR-5 ovarian; OVCAR-4 ovarian; SK-OV-3 ovarian; IGROV1 ovarian; OVCAR-3 ovarian; HS 578T breast; NCI/ADR-RES ovarian; T-47D breast; BT-549 breast; MDA-MB-435 melanoma; SW-620 colon; MCF7 breast; HCT-116 colon; HCC-2998 colon; KM12 colon; MDA-MB-468 breast.
Holding throughout (test): NCI-60 one-dose screen, 48 h (100 = growth as untreated, 0 = no growth, -100 = all killed)
What all share (settings): 10 µM unless noted

Turning to `Cc1ccc(C(=O)C(c2c[nH]c3ccccc23)c2c[nH]c3ccccc23)cc1`, the growth is -6.82% (active) in the assay on SR leukemia; -2.33% (active) in the assay on RPMI-8226 leukemia; 44.2% in the assay on OVCAR-8 ovarian; 46.7% in the assay on OVCAR-5 ovarian; 43.7% in the assay on OVCAR-4 ovarian; 94% with SK-OV-3 ovarian. Also, the growth in the assay on IGROV1 ovarian is 35.8%; in the assay on OVCAR-3 ovarian, 29.2%; in the assay with HS 578T breast, 83.2%; in the assay with NCI/ADR-RES ovarian, 24.8%; in the assay on T-47D breast it was 45.7%; in the assay on BT-549 breast it was 69.1%. Further, the growth in the assay on MDA-MB-435 melanoma was 19.4%; in the assay with SW-620 colon it was 0.879% (active); in the assay with MCF7 breast, 9.47% (active); in the assay on HCT-116 colon, -62.3% (active); with HCC-2998 colon, 4.87% (active); with KM12 colon, 26.1%. The growth in the assay with MDA-MB-468 breast is 26%.
For `COc1ccc(-c2nc3cc(C)ccc3n2CC(=O)N=Nc2c(O)[nH]c3ccccc23)cc1`, the growth with SR leukemia is 0.97% (active); in the assay on RPMI-8226 leukemia, 59.3%; with OVCAR-8 ovarian it was -58.1% (active); with OVCAR-5 ovarian it was 13.8%; in the assay with OVCAR-4 ovarian, -25.3% (active); in the assay on SK-OV-3 ovarian it was 47.8%. Besides, the growth in the assay with IGROV1 ovarian was 59.3%; in the assay on OVCAR-3 ovarian, -33.8% (active); in the assay on HS 578T breast it was 4.27% (active); in the assay with NCI/ADR-RES ovarian it was -47.1% (active); in the assay on T-47D breast it was 28.9%; in the assay on BT-549 breast it was -63.2% (active). The growth in the assay with MDA-MB-435 melanoma is 12.4%; with SW-620 colon it was 6.89% (active); in the assay on MCF7 breast, 20%; with HCT-116 colon, -95.1% (active); with HCC-2998 colon, 26.8%; with KM12 colon it was 14.1%. In addition, in the assay on MDA-MB-468 breast, the growth was -0.636% (active).
As to `COc1ccc(C(=O)/C=C/c2ccc(OC)c(OCc3ccccc3)c2)cc1OC`, the growth is 14.4% with SR leukemia; 7.98% (active) in the assay on RPMI-8226 leukemia; -7.56% (active) with OVCAR-8 ovarian; 31.4% with OVCAR-5 ovarian; 30.1% in the assay with OVCAR-4 ovarian; 24.7% in the assay with SK-OV-3 ovarian. Besides, the growth in the assay with IGROV1 ovarian was 22.2%; in the assay with OVCAR-3 ovarian it was 16.3%; in the assay with HS 578T breast it was 18.7%; in the assay with NCI/ADR-RES ovarian, -4.74% (active); with T-47D breast it was 15.7%; with BT-549 breast, -15.5% (active). Also, the growth was 22.7% in the assay with MDA-MB-435 melanoma; 9.63% (active) in the assay on SW-620 colon; 7.12% (active) in the assay with MCF7 breast; 10.7% in the assay with HCT-116 colon; 12.6% in the assay on HCC-2998 colon; 8.98% (active) in the assay with KM12 colon. Moreover, the growth in the assay with MDA-MB-468 breast was 1.46% (active).
As for `Cc1ccc(-n2c(-c3cc4ccccc4nc3Cl)noc2=O)cc1`, the growth was 31.8% with SR leukemia; 81.2% in the assay with RPMI-8226 leukemia; 94.4% with OVCAR-8 ovarian; 98.1% in the assay on OVCAR-5 ovarian; 92.5% with OVCAR-4 ovarian; 80.1% in the assay with SK-OV-3 ovarian. The growth in the assay on IGROV1 ovarian was 90.9%; in the assay on OVCAR-3 ovarian, 99.8%; with HS 578T breast, 80.9%; in the assay with NCI/ADR-RES ovarian, 52.3%; in the assay with T-47D breast, 63.9%; with BT-549 breast it was 81.1%. Further, the growth was 6.44% (active) in the assay with MDA-MB-435 melanoma; 68.9% in the assay on SW-620 colon; 64.5% with MCF7 breast; 86% in the assay on HCT-116 colon; 90.9% with HCC-2998 colon; 55% in the assay with KM12 colon.
`COc1ccc(N2N=C(c3ccc4c(c3)OCO4)CC2c2cccc(NC(=O)CCCNS(=O)(=O)c3ccc(F)cc3)c2)cc1` (stereo not given): the growth is 18.3% in the assay on SR leukemia; 39.4% with RPMI-8226 leukemia; 78.8% in the assay on OVCAR-8 ovarian; 99.2% with OVCAR-5 ovarian; 57.5% in the assay on OVCAR-4 ovarian; 83.5% in the assay on SK-OV-3 ovarian. Also, the growth is 90.7% in the assay with IGROV1 ovarian; 81.3% in the assay on OVCAR-3 ovarian; 67.2% with HS 578T breast; 84.5% with NCI/ADR-RES ovarian; 53% with T-47D breast; 97.3% in the assay on BT-549 breast. Also, the growth was 63.2% with MDA-MB-435 melanoma; 86.2% in the assay with SW-620 colon; 42.2% in the assay with MCF7 breast; 49.9% in the assay on HCT-116 colon; 60.1% with HCC-2998 colon; 41.3% with KM12 colon. Also, the growth in the assay with MDA-MB-468 breast was 35.5%.
As to `CCN(CC)c1ccnc(CNCCSC(c2ccccc2)(c2ccccc2)c2ccc(C)cc2)c1`, the growth in the assay on SR leukemia was -60.8% (active); with RPMI-8226 leukemia, -42% (active); in the assay with OVCAR-8 ovarian it was -90.3% (active); in the assay on OVCAR-5 ovarian it was -70.6% (active); in the assay on OVCAR-4 ovarian it was -21% (active); in the assay with SK-OV-3 ovarian it was -87.4% (active). Further, the growth with IGROV1 ovarian is -30.9% (active); with OVCAR-3 ovarian, -88.4% (active); with HS 578T breast it was -49.3% (active); in the assay on NCI/ADR-RES ovarian, -84.3% (active); in the assay with T-47D breast, -67.8% (active); with BT-549 breast, -91.9% (active). For the same compound, the growth was -90.6% (active) with MDA-MB-435 melanoma; -72.2% (active) in the assay on SW-620 colon; -82.4% (active) with MCF7 breast; -88.2% (active) with HCT-116 colon; -96.4% (active) with HCC-2998 colon; -83.9% (active) in the assay on KM12 colon. Besides, the growth in the assay with MDA-MB-468 breast was -92.3% (active).
Consider `O=C(c1ccc(Cl)cc1)c1ccc(OCCCN2CCN(c3ccncc3)CC2)cc1`, for which the growth is -32% (active) in the assay on SR leukemia; 10.2% with RPMI-8226 leukemia; 75.7% in the assay with OVCAR-8 ovarian; 69% in the assay with OVCAR-5 ovarian; 47.3% in the assay on OVCAR-4 ovarian; 34.8% in the assay with SK-OV-3 ovarian. Also, the growth is 67.3% in the assay on IGROV1 ovarian; 56.4% in the assay on OVCAR-3 ovarian; 53.7% in the assay with HS 578T breast; 50% in the assay on NCI/ADR-RES ovarian; 29% with T-47D breast; 26.9% in the assay on BT-549 breast. Further, the growth is 41.4% with MDA-MB-435 melanoma; 19.5% in the assay with SW-620 colon; 13.6% with MCF7 breast; 17.4% with HCT-116 colon; 64.9% in the assay on HCC-2998 colon; 57.9% in the assay with KM12 colon. For the same compound, in the assay on MDA-MB-468 breast, the growth is -16.8% (active).
For the compound `COc1ccc2oc(=O)c(C3(C)NC(=O)c4c(/C=C/C(=O)OC(C)(C)C)cccc4N3)cc2c1` (stereo not given), the growth in the assay on SR leukemia was 26.2%; in the assay with RPMI-8226 leukemia, 28.5%; in the assay with OVCAR-8 ovarian, 37.9%; in the assay with OVCAR-5 ovarian it was 60.9%; in the assay with OVCAR-4 ovarian it was 41.5%; in the assay on SK-OV-3 ovarian it was 51.2%. Moreover, the growth is 41.6% with IGROV1 ovarian; 55.4% with OVCAR-3 ovarian; 60% with HS 578T breast; 36.6% with NCI/ADR-RES ovarian; 6.58% (active) in the assay with T-47D breast; 3.69% (active) with BT-549 breast. Further, the growth with MDA-MB-435 melanoma is 46.7%; in the assay on SW-620 colon, 63.8%; in the assay with MCF7 breast, 24.1%; in the assay with HCT-116 colon, 30%; in the assay on HCC-2998 colon, 62.1%; in the assay on KM12 colon, 47%.
